Experimental data reported in PMC4336329 (PLoS ONE, 2015).
Among all 310,000 compounds or so, about 2,200 (0.71%) showed an effect of 50% or more. The effect is printed as a negative number. What follows is part of a selection rich in strong results, with near analogues and random picks from the rest.

Molecular target: human ether-à-go-go-related gene (hERG) potassium channel (human, UniProt Q12809)
Assay: primary screen, population patch clamp on CHO cells stably expressing hERG; higher = less effect of the substance

Sequence of human ether-à-go-go-related gene (hERG) potassium channel (Q12809 whole entry, looked up): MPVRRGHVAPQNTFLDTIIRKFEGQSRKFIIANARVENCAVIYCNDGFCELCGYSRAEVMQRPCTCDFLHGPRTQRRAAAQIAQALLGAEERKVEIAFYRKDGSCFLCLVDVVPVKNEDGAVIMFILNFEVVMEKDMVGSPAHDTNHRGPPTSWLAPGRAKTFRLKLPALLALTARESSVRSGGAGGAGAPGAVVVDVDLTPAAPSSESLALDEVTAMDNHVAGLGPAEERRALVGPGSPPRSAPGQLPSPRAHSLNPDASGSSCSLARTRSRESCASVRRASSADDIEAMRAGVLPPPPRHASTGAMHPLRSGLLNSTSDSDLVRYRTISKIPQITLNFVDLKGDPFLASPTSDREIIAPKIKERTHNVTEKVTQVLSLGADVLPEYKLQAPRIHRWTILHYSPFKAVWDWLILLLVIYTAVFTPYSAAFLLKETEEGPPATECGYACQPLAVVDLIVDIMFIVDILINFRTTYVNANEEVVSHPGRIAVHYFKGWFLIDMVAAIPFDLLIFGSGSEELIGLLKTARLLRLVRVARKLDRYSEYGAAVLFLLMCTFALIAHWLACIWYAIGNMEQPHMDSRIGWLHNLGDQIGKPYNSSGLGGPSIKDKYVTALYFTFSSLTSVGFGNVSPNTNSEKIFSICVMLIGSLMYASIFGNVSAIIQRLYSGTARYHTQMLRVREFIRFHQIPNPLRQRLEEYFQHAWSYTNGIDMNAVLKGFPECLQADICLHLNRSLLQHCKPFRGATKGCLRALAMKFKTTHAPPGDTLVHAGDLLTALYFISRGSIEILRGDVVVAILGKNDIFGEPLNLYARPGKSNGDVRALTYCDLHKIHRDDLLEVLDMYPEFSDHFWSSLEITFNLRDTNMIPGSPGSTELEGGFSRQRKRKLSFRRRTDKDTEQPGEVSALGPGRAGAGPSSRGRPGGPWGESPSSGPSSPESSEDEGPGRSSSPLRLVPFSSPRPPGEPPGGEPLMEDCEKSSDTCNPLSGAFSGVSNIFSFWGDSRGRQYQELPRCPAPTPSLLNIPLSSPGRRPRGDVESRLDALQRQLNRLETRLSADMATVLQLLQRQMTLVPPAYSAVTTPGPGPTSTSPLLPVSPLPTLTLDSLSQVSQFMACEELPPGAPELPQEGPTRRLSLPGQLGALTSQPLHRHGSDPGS

| Structure (SMILES) | hERG current change (%, negative = inhibition) at 1uM [%] |
| --- | --- |
| OC1(c2ccccc2)c2ccccc2-c2ncccc21 (centres unmarked) | 5.63 |
| CCN(CC)CCC(c1ccc2c(c1)OCO2)c1c(O)cc(OC)cc1OC (centres unmarked) | -73.4 |
| CCC(=O)c1ccc(N2CCN(C(=O)c3ccc(F)cc3)CC2)c(F)c1 | -10.2 |
| COc1ccc(-c2nnc3ccc(SCC(=O)N4CCCCC4)nn23)cc1OC | 6.34 |
| CCC(=O)c1ccccc1OCCCN1CCC(Cc2ccccc2)CC1.O=C(O)C(=O)O | -87 |
| Cn1c(CN2CCCCC2)nc2cc(NS(=O)(=O)c3ccc(F)cc3)ccc21 | -21.8 |
| Cl.O=C(CN1CCN(C2CCCCC2)CC1)Nc1cccc2ccccc12 | 4.28 |
| Cn1c(CN2CCCCC2)nc2cc([N+](=O)[O-])ccc21 | -2.57 |
| CC(=O)Nc1ccc(NC(=O)C(C)OC(=O)CNC(=O)c2cccs2)cc1 (centres unmarked) | 12.5 |
| Cc1ccc(C2=NN(CC(=O)NCCN(CC(C)C)CC(C)C)C(=O)CC2)cc1 | -3.88 |
| COc1ccc(C)cc1NC(=O)COC(=O)C1CC1 | 6.74 |
| O=C(Nc1ccccc1SCC1CSc2nc3ccccc3c(=O)n21)c1ccccc1Cl (centres unmarked) | -53.2 |
| COc1ccc(C)cc1N/C(N)=N/c1nc(C)cc(C)n1 | -64.7 |
| COC(=O)c1sccc1NC(=O)Nc1cccc(F)c1 | 9.69 |
| Cc1ccc2nc(CSc3nnc(-c4ccco4)n3-c3ccccc3)cc(=O)n2c1 | -2.87 |
| O=C(CCC(=O)N1CCOc2ccc(Cl)cc21)NCCCN1CCN(c2ccccc2F)CC1 | -22.2 |
| CC(NC(=O)CSc1nc2ccccc2c(=O)n1CCCO)c1ccccc1 (centres unmarked) | -0.931 |
| Cc1ccc(C(=O)N/C(=C\c2ccc(-c3ccccc3[N+](=O)[O-])o2)C(=O)NCCN(C)C)cc1 | -29.7 |
| COCCCn1c(=S)[nH]c2c(sc3ccccc32)c1=O | 14.1 |
| Cl.N=c1n(CCN2CCCCC2)c2ccccc2n1CC(O)c1ccc(Cl)c(Cl)c1 (centres unmarked) | -70.4 |
| O=C(CCN1CCN(c2ccc(Cl)cc2)CC1)Nc1ccccc1F | 5.25 |
| Cc1cccc(OCC(=O)Nc2ccncc2)c1 | 6.41 |
| COc1ccc(CC(=O)NCC2CCCN(Cc3ccc(F)cc3F)C2)cc1 (centres unmarked) | 8.71 |

| Structure (SMILES) | hERG current change (%, negative = inhibition) at 1uM [%] |
| --- | --- |
| O=C(NNC(=S)Nc1ccc(F)cc1)c1ccccc1OC(F)F | 6.53 |
| CCOc1ccc(C(=O)N2CCN(Cc3ccccc3)CC2)cc1 | -60.3 |
| CC(C)C(=O)N1CCN(c2ccccc2NC(=O)c2ccc([N+](=O)[O-])o2)CC1 | -23.5 |
| Cc1ccc(CNC(=O)COC(=O)c2ccc(S(=O)(=O)N(C)C)cc2)cc1 | 17.8 |
| O=C1NC(C(F)(F)F)(C(F)(F)F)N=C2SC=CN12 | 1.69 |
| CC[n+]1c(/C=C/C=C/N(C(C)=O)c2ccccc2)sc2cc(OC)ccc21.[I-] | 7.77 |
| CSc1ccc(/C=C2\CCn3c2nc2cc(C(=O)O)ccc2c3=O)cc1 | 15.6 |
| COc1ccc(N2CCN(C(=O)Cn3cnc4c(cnn4-c4ccccc4)c3=O)CC2)cc1 | 5.22 |
| COc1ccc(CCNC(=O)c2ccc3nc(N4CCOCC4)sc3c2)cc1OC | 4.99 |
| O=C(Cn1ccc([N+](=O)[O-])n1)N1CCCCCC1 | 13.1 |
| CN(C)C=Nc1nonc1-c1ccc(Cl)cc1 | 11.2 |
| CCOc1cc(NC(=O)c2ccccn2)c(OCC)cc1NC(=O)c1ccc(OC)cc1 | 3.95 |
| Cc1cc([N+](=O)[O-])ccc1NCc1cccc([N+](=O)[O-])c1 | -56.6 |
| C=CCN(CC(O)c1cccc([N+](=O)[O-])c1)C(C)CCc1ccccc1.Cl (centres unmarked) | -9.83 |
| O=C(CNS(=O)(=O)c1ccc(Br)s1)NCCc1ccc(Cl)cc1 | 16.1 |
| Cc1ccc(S(=O)(=O)c2cc3c(=O)n4ccccc4nc3n(C3CCCC3)c2=N)cc1 | 3.8 |
| Cc1ccc(S(=O)(=O)N(CC(=O)NCc2ccncc2)Cc2ccccc2F)cc1 | -53.2 |
| CC(=O)N1CCC2(CC1)CC(=O)c1cc(Cl)ccc1O2 | -7.88 |
| CCOc1ccccc1CN1CCC(CO)(CCOc2ccccc2)CC1 | -66.8 |
| Cc1cc([N+](=O)[O-])ccc1NC(=O)CN1CCN(Cc2ccccc2)CC1 | -73.7 |
| COc1ccc(-n2nnnc2SCC(=O)c2ccc(O)c(O)c2)cc1 | 1.49 |
| COc1cccc(NC(=S)NNC(=O)Cn2nc(C(F)(F)F)cc2C)c1 | 9.84 |
| Cc1ccccc1-n1cc(-c2ccc(Br)cc2)nc1SCC(N)=O | 10.3 |

| Structure (SMILES) | hERG current change (%, negative = inhibition) at 1uM [%] |
| --- | --- |
| CCN(CC)CCNC(=O)c1ccc(NC(=O)c2cc(-c3ccco3)nc3ccccc23)cc1 | 9.15 |
| Nc1nnc(SCc2nc3scc(-c4ccccc4)c3c(=O)[nH]2)s1 | 15.6 |
| Cc1ccc(S(=O)(=O)N(C)Cc2ccc(-c3nnc4n3CCC4)cc2)cc1 | 0.889 |
| CCOc1ccc(N2CC(=O)N/C2=N\c2nc(C)cc(C)n2)cc1 | -2.01 |
| CN1CCN(c2nc(Nc3ccc(O)cc3)nc3ccccc23)CC1.Cl | -1.34 |
| CC(C)CC(=O)Nc1nnc(S(=O)(=O)N(C)Cc2ccco2)s1 | 21 |
| CCCCn1nnc(NC(=O)C(c2ccccc2)c2ccccc2)n1 | 11.2 |
| Cc1cccc(NC(=O)NC2CC3CCC(C2)N3Cc2ccco2)c1 (centres unmarked) | -8.04 |
| CN(c1ncnc(N)c1[N+](=O)[O-])C1CCCCC1 | 12.5 |
| Cc1cc(N2CCN(S(=O)(=O)c3ccc(C)c(C)c3)CC2)c2ccccc2n1 | -18.3 |
| Fc1ccc(Cn2nnnc2C(c2cccs2)N2CCN(C3CCCCC3)CC2)cc1 (centres unmarked) | -51.6 |
| Cc1ccc(S(=O)(=O)N(C)C)cc1NC(=O)COC(=O)C1CC1 | 17.3 |
| CC1CCCC(C)N1CCCNC(=O)CN1C(=O)c2cccnc2Oc2ccc(Cl)cc21 (centres unmarked) | 6.15 |
| CCCc1ncc(CN2CCCCC2C(=O)Nc2ccc(Oc3ccccc3)nc2)cn1 (centres unmarked) | 12.1 |
| CCCCNC(=O)c1cc2c(=O)n3cccc(C)c3nc2n(CCN2CCOCC2)c1=N | -92.4 |
| Cc1ccc(-c2csc(N(CCCN(C)C)C(=O)c3ccco3)n2)cc1.Cl | -36.6 |
| Cc1ccc(-c2cc(C(F)(F)F)n3nc(C(=O)Nc4ccon4)cc3n2)cc1C | 7.99 |
| CN(C)CCCN(C(=O)c1ccco1)c1nc2ccc(Cl)cc2s1.Cl | -14.7 |
| CCCN=C(C)c1c(-c2ccccc2)[nH]n(-c2nc3ccccc3s2)c1=O | 7.75 |
| N#Cc1ccccc1S(=O)(=O)N1CCN(CC(=O)Nc2ccccc2C(=O)NC2CC2)CC1 | -25.4 |
| Cc1sc2nc(CN3CCCC3)nc(N3CCN(S(=O)(=O)c4cccs4)CC3)c2c1C | -65.2 |
| CCCCCN(C(=O)CCC(=O)OCc1ccccc1C)c1c(N)n(CCCC)c(=O)[nH]c1=O | 7.65 |
| C=CCNC(=O)c1ccccc1NS(=O)(=O)c1ccc(SC)cc1 | 10.5 |

| Structure (SMILES) | hERG current change (%, negative = inhibition) at 1uM [%] |
| --- | --- |
| O=c1ccc(-c2nc3ccccc3n2Cc2ccc(Cl)cc2)c[nH]1 | -50.5 |
| Clc1ccccc1Cc1noc(CN2CCCCC2CCc2ccccn2)n1 (centres unmarked) | -3.35 |
| Cc1ccc(CN2CCN(Cc3ccc(C)s3)CC2CCO)cc1 (centres unmarked) | -67.3 |
| CCOC(=O)N1CCN(c2ncnc3c2oc2nc(C(C)C)c4c(c23)CCC4)CC1 | 6.16 |
| CCN(CC1CCCN(CCc2cccc(F)c2)C1)C(=O)c1cc(C)oc1C (centres unmarked) | -2.34 |
| CCn1nnc2cc(C(=O)Nc3cc(OC)cc(OC)c3)ccc21 | 19.3 |
| CCCCn1c(=N)n(CC(O)COc2ccc(C)cc2)c2ccccc21.Cl (centres unmarked) | -77 |
| CCn1c(=N)n(CC(O)COc2cccc(C)c2)c2ccccc21.Cl (centres unmarked) | -16 |
| CCN(CC)CCCN=Cc1c(-c2ccccc2)[nH]n(-c2nc3ccccc3s2)c1=O | -81.7 |
| COc1ccc(N(CC(=O)NC2CCCCC2)S(=O)(=O)c2c(C)[nH]c(=O)[nH]c2=O)cc1 | 15.2 |
| Cl.O=S1(=O)N=C(N(CCO)/N=C/c2ccncc2)c2ccccc21 | 7.58 |
| CCn1c(SCC(=O)Nc2ccc(C)cc2)nc2nc3c(cc2c1=O)COC(C)(C)C3 | -76.5 |
| O=C(N/C(=C\c1ccc([N+](=O)[O-])cc1)C(=O)N1CCCCC1)c1ccco1 | -41.5 |
| O=C1C=C(N2CCCCC2)C2(CCCCC2)O1 | 10.8 |
| O=S1(=O)CCC(NCC2CCCO2)C1 (centres unmarked) | 12.9 |
| Cc1ccc(Nc2nc(Cl)nc(NC(C)(C)C)n2)cc1 | 11.9 |
| CC(=O)c1ccc(-n2ccnc2)cc1 | 7.14 |
| Cc1c(C(=O)N2CCN(c3ncccn3)CC2)oc2ccc(Cl)cc12 | 2.57 |
| O=C(c1ccc(OC2CCN(C/C=C/c3ccccc3)CC2)cc1)N1CCCC1 | -27.1 |
| CCOc1ccc(N2CC(C(=O)N3CCN(c4ccccn4)CC3)CC2=O)cc1 (centres unmarked) | -9.35 |
